Experimental findings from PubChem BioAssay (Tox21) are described below.

Records with an inconclusive call do not appear. A number with no mark means an inactive call. Activity calls are given as the source filed them. Unless noted, the call rests on the fitted dose curve; in most records, active means well fitted curve in the direction sought with a large enough effect in the repeat runs; inconclusive means weak or mixed curves; inactive means no such curve, though single readings can be large; an effect the other way counts as inactive or inconclusive.

A short description of test [1]: qHTS assay to identify small molecule agonists of the RXR signaling pathway - cell viability counter screen (AID 1159529).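 Further: HEK 293T cells carrying an RXR-alpha UAS beta-lactamase reporter; series mostly up to about 77 µM; nearly all actives have a fitted effect of over 50% in size.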 Put shortly:
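Counter screen: CellTiter-Glo luminescence. Cells: RXR-alpha-UAS-bla HEK 293T. Medium: 2% charcoal-stripped FBS. Treatment: 16 h, 37 C. Reagent incubation: 30 min, RT.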
(In qHTS, concentration-response curves come from the screen itself.)

The nature of test [2]: qHTS assay to identify small molecule antagonists of the retinoic acid receptor (RAR) signaling pathway (AID 1159552; further: nearly all actives have a fitted effect of over 50% in size; further: potency means the concentration at half of the fitted maximal effect). The gist of the method:
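Antagonism of retinol-induced RARE reporter activity was measured in C3RL4 cells. Exposure to compounds and 1 uM final retinol lasted 6 hr at 37 C, with luminescence as endpoint.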

Test [3] in a line: qHTS assay to identify small molecule agonists of the retinoic acid receptor (RAR) signaling pathway (AID 1159553). Further: potency means the concentration at half of the fitted maximal effect. The gist of the method:
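Activation of retinol signaling was monitored via a RARE luciferase reporter in C3RL4 cells. After 6 hr compound treatment at 37 C, detection reagent was added for 30 min at room temperature before luminescence reading.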

Test [4] addresses Luciferin 4-monooxygenase (Photinus pyralis) (UniProt P08659). The test can be described thus: qHTS assay to identify small molecule inhibitors of firefly luciferase (AID 1224835). Further: nearly all actives have a fitted effect of over 25% in size. Further: potency means the concentration at half of the fitted maximal effect. Put shortly: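 Inhibition of purified Photinus luciferase is measured by luminescence. Substrate levels (D-luciferin, ATP) sit at their KM values. Each compound is tested in a concentration series.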

Test [5] can be described thus: qHTS assay to identify small molecule antagonists of the constitutive androstane receptor (CAR) signaling pathway - cell viability counter screen (AID 1224837). Further: series mostly up to about 92 µM; nearly all actives have a fitted effect of over 45% in size. The gist of the method:
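Using CellTiter-Fluor, viability is scored in HepG2 cells stably carrying hCAR and a 2.2kb CYP2B6 reporter after 23 hr compound exposure across 15 concentrations, with CITCO present at 50 nM.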

Test [6] deals with Nuclear receptor subfamily 1 group I member 3 (Homo sapiens) (UniProt Q14994). The test can be described thus: qHTS assay to identify small molecule agonists of the constitutive androstane receptor (CAR) signaling pathway (AID 1224839).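 Further: HepG2 cells stably carrying human CAR and a CYP2B6 luciferase reporter; series mostly up to about 92 µM; nearly all actives have a fitted effect of over 15% in size.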 The gist of the method:
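Readout: firefly luciferase luminescence via ONE-Glo. System: HepG2 double-stable for hCAR and CYP2B6-2.2kb. Conditions: 15-point compound titration, PK11195 at 0.75 uM final, 24 h incubation.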

Test [7] can be described thus: qHTS assay to identify small molecule antagonists of the estrogen related receptor signaling pathway with the pleiotropic PPARgamma coactivator (PGC) from Tox21 10K library - cell viability counter screen (AID 1224840; active means well fitted cell-killing curve with a large enough effect in the repeat runs, not every such curve was filed as active; further: nearly all actives have a fitted effect of over 40% in size). Put shortly:
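Here the PGC/ERR cells serve as a cytotoxicity control: they are exposed to compounds for 17.5 hours at 37 C, and live-cell signal is quantified using CellTiter-Fluor fluorescence.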

Test [8] addresses Thyrotropin receptor (Homo sapiens) (UniProt P16473). The test can be described thus: qHTS assay to identify small molecule agonists of the thyroid stimulating hormone receptor (TSHR) signaling pathway (AID 1224843; calls by dose curve; further: nearly all actives have a fitted effect of over 45% in size). Put shortly:
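HEK293 cells stably bearing the thyrotropin receptor were plated at 800 cells/well and challenged with compound (30 min, RT). Accumulated cAMP was quantified via cAMP-d2 competing for cryptate-tagged antibody.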

Test [9] in a line: qHTS assay to identify small molecule antagonists of the retinoid acid receptor (RAR) signaling pathway - cell viability counter screen (AID 1159551). Further: nearly all actives have a fitted effect of over 35% in size. Put shortly: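 Seed C3RL4 cells; next day add compound, then retinol to 1 uM final; incubate 6 h at 37 C; add CellTiter-Glo; read luminescence after 30 min at RT.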
The nature of test [10]: qHTS assay to identify small molecule antagonists of the estrogen related receptor (ERR) signaling pathway from Tox21 library - cell viability counter screen (AID 1224834). Further: nearly all actives have a fitted effect of over 30% in size. Further: potency means the concentration at half of the fitted maximal effect. The gist of the method:
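CellTiter-Fluor fluorescence measured; ERR cells; 17.5 h compound incubation at 37 C; 30 min reagent step.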

Test [11] is described as follows: qHTS assay to identify small molecule agonists of the constitutive androstane receptor (CAR) signaling pathway - cell viability counter screen (AID 1224836). Further: series mostly up to about 92 µM; nearly all actives have a fitted effect of over 45% in size. The gist of the method: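 Double-stable HepG2 hepatoma cells (hCAR plus CYP2B6-2.2kb) are treated for 23 h at 37 C with test compounds in 15-point concentration series. PK11195 at 0.75 uM final is co-added. Cell viability is quantified by CellTiter-Fluor.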

For test [12], the target named is Nuclear receptor subfamily 1 group I member 3 (Homo sapiens) (UniProt Q14994). The test can be described thus: qHTS assay to identify small molecule antagonists of the constitutive androstane receptor (CAR) signaling pathway (AID 1224838).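 Further: HepG2 cells stably expressing hCAR with CYP2B6 luciferase reporter stimulated by CITCO; nearly all actives have a fitted effect of over 40% in size.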 Further: potency means the concentration at half of the fitted maximal effect. The gist of the method: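 Reporter luminescence was quantified after 24 h exposure of hCAR/CYP2B6-2.2kb double-stable HepG2 cells to compounds at 15 concentrations in the presence of 50 nM CITCO final.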
Chain of Nuclear receptor subfamily 1 group I member 3 (Homo sapiens) (Q14994 whole entry, looked up): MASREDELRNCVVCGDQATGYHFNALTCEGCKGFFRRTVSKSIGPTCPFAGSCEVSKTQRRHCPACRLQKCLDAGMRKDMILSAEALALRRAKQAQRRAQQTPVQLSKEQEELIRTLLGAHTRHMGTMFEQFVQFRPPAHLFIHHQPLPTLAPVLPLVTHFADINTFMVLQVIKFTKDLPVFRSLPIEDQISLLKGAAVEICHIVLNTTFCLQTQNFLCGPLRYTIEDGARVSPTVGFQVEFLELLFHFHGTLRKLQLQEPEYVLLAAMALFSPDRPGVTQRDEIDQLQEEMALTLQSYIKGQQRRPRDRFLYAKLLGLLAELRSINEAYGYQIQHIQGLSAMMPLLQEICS

Test [13] in a line: qHTS assay to identify small molecule antagonists of the estrogen related receptor signaling pathway with the pleiotropic PPARgamma coactivator (PGC) from Tox21 10K library (AID 1224841; call rule not given here; further: series mostly up to about 92 µM; actives are mostly falling curves and most rising ones were filed inactive; nearly all actives have a fitted effect of over 50% in size). Put shortly: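 Each well held 2,000 PGC/ERR cells, pre-incubated six hours (37 C, 5% CO2). Test substances in DMSO were added by pin tool and left for 18 h at 37 C before luciferase detection by One-Glo.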

Test [14] in a line: qHTS assay to identify small molecule agonists of the estrogen related receptor signaling pathway with the pleiotropic PPARgamma coactivator (PGC) from Tox21 10K library (AID 1224842). Further: nearly all actives have a fitted effect of over 15% in size. The gist of the method:
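Luminescence from One-Glo (30 min, room temperature) measured after PGC/ERR cells had 18 h at 37 C with pinned compound (23 nL in DMSO). Cells had been seeded at 2,000 per well and pre-incubated 6 h.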

A short description of test [15]: qHTS assay to identify small molecule antagonists of the estrogen related receptor (ERR) signaling pathway - cell viability counter screen (AID 1224818).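 Further: series mostly up to about 46 µM; viability measured after 17.5 h of compound exposure.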 Put shortly:
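In the same ERR cell assay, compound-treated wells (17.5 h, 37 C) were multiplexed with a fluorogenic viability reagent, CellTiter-Fluor, read after 30 min to flag cytotoxic substances.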

Test [16] in a line: qHTS assay to identify small molecule antagonists of the estrogen related receptor signaling pathway with the pleiotropic PPARgamma coactivator (PGC) cell viability counter screen (AID 1224822; further: series mostly up to about 46 µM). Put shortly: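 Compounds in DMSO, with positive and negative controls, were applied to PGC/ERR cells (2,000/well) and left 17.5 h at 37 C before CellTiter-Fluor detection.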
Test [17] can be described thus: qHTS assay to identify small molecule agonists of the estrogen related receptor (ERR) signaling pathway (AID 1224820). The gist of the method: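 Quantitative HTS of the LOPAC library used NTP ERR reporter cells treated 18 h at 37 C. Signal is luminescence after One-Glo addition and a 30 min room-temperature incubation.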

Chain of Luciferin 4-monooxygenase (Photinus pyralis) (P08659 whole entry, looked up): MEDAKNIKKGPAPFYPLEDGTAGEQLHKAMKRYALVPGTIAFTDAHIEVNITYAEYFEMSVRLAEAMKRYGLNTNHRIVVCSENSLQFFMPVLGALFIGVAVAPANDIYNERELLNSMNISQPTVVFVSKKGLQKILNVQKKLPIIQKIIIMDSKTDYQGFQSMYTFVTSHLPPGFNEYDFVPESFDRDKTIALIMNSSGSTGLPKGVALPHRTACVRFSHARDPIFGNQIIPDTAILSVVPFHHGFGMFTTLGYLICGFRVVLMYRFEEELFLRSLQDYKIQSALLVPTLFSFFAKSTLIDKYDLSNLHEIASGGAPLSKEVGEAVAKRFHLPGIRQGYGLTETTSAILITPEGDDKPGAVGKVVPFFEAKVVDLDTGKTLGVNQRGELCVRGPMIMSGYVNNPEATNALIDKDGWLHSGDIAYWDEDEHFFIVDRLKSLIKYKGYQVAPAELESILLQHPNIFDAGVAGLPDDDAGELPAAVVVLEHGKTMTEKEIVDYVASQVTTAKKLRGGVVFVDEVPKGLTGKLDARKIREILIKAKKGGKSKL
Chain of Thyrotropin receptor (Homo sapiens) (P16473 whole entry, looked up): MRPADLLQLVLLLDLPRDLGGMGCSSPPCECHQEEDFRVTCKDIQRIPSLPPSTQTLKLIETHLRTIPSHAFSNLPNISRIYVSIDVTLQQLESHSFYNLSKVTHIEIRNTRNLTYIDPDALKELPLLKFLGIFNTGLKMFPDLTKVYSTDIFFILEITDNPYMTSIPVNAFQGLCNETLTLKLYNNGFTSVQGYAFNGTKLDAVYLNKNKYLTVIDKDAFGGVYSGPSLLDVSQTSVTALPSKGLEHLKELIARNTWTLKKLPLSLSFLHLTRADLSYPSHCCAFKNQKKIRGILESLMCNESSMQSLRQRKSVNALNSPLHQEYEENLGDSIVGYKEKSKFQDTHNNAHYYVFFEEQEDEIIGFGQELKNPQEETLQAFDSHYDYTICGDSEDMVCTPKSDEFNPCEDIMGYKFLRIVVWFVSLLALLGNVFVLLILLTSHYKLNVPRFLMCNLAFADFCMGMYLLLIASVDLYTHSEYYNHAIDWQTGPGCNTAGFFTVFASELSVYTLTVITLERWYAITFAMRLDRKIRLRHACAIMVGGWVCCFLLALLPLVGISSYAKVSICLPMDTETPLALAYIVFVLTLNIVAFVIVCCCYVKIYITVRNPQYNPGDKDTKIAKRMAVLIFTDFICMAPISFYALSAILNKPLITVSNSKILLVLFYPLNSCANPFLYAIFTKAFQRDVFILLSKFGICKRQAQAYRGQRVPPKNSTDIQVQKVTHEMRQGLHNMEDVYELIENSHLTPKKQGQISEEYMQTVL

As to `CCCOc1ccc2nc(NC(=O)OC)[nH]c2c1`, the Potency result in test [1], in test [2], in test [3], in test [4], in test [5] and in [6] was “inactive” each time. For the same compound, the Potency entry in test [7] and in test [8] was “inactive” each time.
Regarding `CCN(CC)CCOC(=O)C1(c2ccccc2)CCCC1`, the Potency result in test [9], in [2], in test [3], in test [10], in [4] and in test [11] was “inactive” in each case. For the same compound, the Potency result in test [12], in test [6], in test [7], in [13], in test [14] and in [8] was “inactive” each time.
For `CC(Cc1cccc(C(F)(F)F)c1)NCCOC(=O)c1ccccc1` (stereo not given), the Potency entry in test [9], in test [2], in [3], in test [10], in test [4] and in test [11] was “inactive” throughout. For the same compound, the Potency result in [12], in test [7] and in test [8] was “inactive” in each case.
With `CN(C)CC/C=C1\c2ccccc2COc2ccccc21`, the Potency entry in [9], in [3], in [10], in [11], in test [12] and in test [6] was “inactive” in each case. The Potency result in test [7] and in test [8] was “inactive” throughout. Also, in [2], the Potency is 21.1 µM (active). Besides, the result in test [15] and in test [16] was inactive.
With `CCCCOC(O)CC` (stereo not given), the Potency result in test [9], in test [2], in test [3], in test [10], in [4] and in [11] was “inactive” throughout. Besides, the Potency result in [5] and in [7] was “inactive” each time.
`CC(=O)CC(=O)c1ccccc1`: the Potency result in test [1], in test [2], in test [3], in [10], in test [4] and in test [6] was “inactive” throughout. Also, the Potency result in test [7] and in test [13] was “inactive” in each case. Further, the Potency in test [12] is 10.9 µM (active).
For `O=C(O)Cn1c(C(=O)Nc2nc(-c3ccccc3Cl)cs2)cc2ccccc21`, the Potency result in [9], in test [2], in test [3], in test [10], in test [11] and in test [5] was “inactive” each time. In addition, the Potency result in test [12], in test [7], in test [13] and in test [14] was “inactive” throughout. In addition, the Potency in test [4] was 13.8 µM (active).
In the case of `O=C(NN1CCCC1)NS(=O)(=O)c1ccc(Cl)cc1`, the Potency entry in test [9], in [2], in [3], in test [10], in test [4] and in test [11] was “inactive” in each case. Further, the Potency result in [5], in [6], in test [7], in [13] and in [14] was “inactive” throughout.
On to `COc1ccc([C@@H]2Sc3ccccc3N(CCN(C)C)C(=O)[C@@H]2OC(C)=O)cc1`, for which the Potency result in test [9], in [2], in test [3], in [11], in [5] and in test [7] was “inactive” throughout. For the same compound, in [8], the Potency entry is “inactive”. Further, the result in test [15], in test [17] and in [16] was inactive.
`COC(Cc1ccccc1)OC`: the Potency entry in [9], in test [2], in test [3], in test [10], in [4] and in test [11] was “inactive” throughout. Besides, the Potency result in [5], in [12], in test [6], in test [7] and in test [8] was “inactive” in each case.
With `CCCCOc1ccc(CC(=O)NO)cc1`, the Potency entry in test [9], in [2], in test [4], in [6] and in test [7] was “inactive” in each case. Moreover, the figures for the Potency in [3] and in test [10] were 29.8 µM (active) and 18.8 µM (active), respectively.
`O=C(Cl)c1ccc([N+](=O)[O-])cc1`: the Potency result in [9], in test [2], in [3], in test [10], in test [4] and in [11] was “inactive” in each case. For the same compound, the Potency result in test [5] and in test [7] was “inactive” each time.
